Among all 65,000 compounds or so, about 320 (0.49%) were called active.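 Rule for the calls: active = top-ranked compounds by inhibition in the single 10 µM screen, taking a fixed number of the strongest; inactive = the rest, inconclusive results apart.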 Shown is part of a subset that was picked to be rich in actives.
Test system: phosphomevalonate kinase (Streptococcus pneumoniae D39)
Experiment: S. pneumoniae PMK inhibitors, primary screen, biochemical, mevalonate pathway, pilot trial included (AID 539);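 note: 0% = full reaction with DMSO carrier and 100% = background rate without enzyme reaction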
Settings: purified PMK, PK/LDH-coupled NADH absorbance 340 nm, at 10 µM, stronger effect = higher value
[1] = measured here: pilot screen replicates

Row | Structure (SMILES) | inhibition | inhibition [1] [%]
1 | CCOC(=O)Cc1csc(NC(=O)C(C)(C)C)n1 | 4% (inactive) | 
2 | COc1ccc(C(c2nnnn2C2CCCCC2)N2CCN(c3ccccc3F)CC2)cc1 (stereo not given) | 3% (inactive) | 
3 | Fc1ccc2nc(Nc3nc4c(s3)CCCC4)sc2c1 | 8% (inactive) | 
4 | CC(C)C(NC(=O)c1cccc(S(=O)(=O)N2CCOCC2)c1)C(=O)NCCc1ccccn1 (stereo not given) | 11% (inactive) | 
5 | CCc1nnc(NC(=O)CCC(=O)O)s1 | 0% (inactive) | 
6 | CCC(CC)C(=O)Nc1cccc(C(=O)N2CCCC2)c1 | 4% (inactive) | 
7 | CCOCCCN1C(=O)CN(C2CCCCC2)C(=O)C1c1ccc(OCC)c(OC)c1 (stereo not given) | 29% (active) | 
8 | CCOc1cc2[nH]c(=S)n(CCCN3CCCC3=O)c(=O)c2cc1OCC | 14% (inactive) | 
9 | CCOC(=O)N1CCN(Cc2nc3c(c(=O)n(C)c(=O)n3C)n2Cc2ccccc2)CC1 | 2% (inactive) | 1
10 | Cc1ccccc1CN1CCN(C(=O)c2cccc(F)c2)CC1 | 0% (inactive) | 2
11 | Cn1c(=O)oc2cc(S(=O)(=O)N3CCC(C(=O)Nc4ccc(OC(F)(F)F)cc4)CC3)ccc21 | 14% (inactive) | 2
12 | CC(C)N(C(=O)Cn1c(SCC(=O)N2CCN(c3ccccc3)CC2)nc2ccccc21)C(C)C | 4% (inactive) | 
13 | CC(=O)C1C(c2ccc(Cl)cc2)NC(=O)NC1(O)C(F)(F)F (stereo not given) | 7% (inactive) | 
14 | CCn1ncc(Br)c1C(=O)Nc1cc(C)ccc1F | 6% (inactive) | 
15 | CCC(C)n1[nH]c(=O)cc1N (stereo not given) | 5% (inactive) | 
16 | Cc1ccc(-c2ccc(=O)n(CC(=O)NCCCN3CCCCC3)n2)cc1 | 18% (inactive) | 
17 | CCC(=O)c1ccc(OCC(O)CN2CCN(c3cccc(C(F)(F)F)c3)CC2)cc1 (stereo not given) | 0% (inactive) | 
18 | CCC1CCCCN1CCNC(=O)c1[nH]c(C)c(C(C)=O)c1C (stereo not given) | 1% (inactive) | 
19 | Cc1ccc(S(=O)(=O)N2CCC(N3CCCCCC3)CC2)cc1 | 0% (inactive) | 
20 | O=C(CSc1nnnn1-c1ccc2c(c1)CCC2)Nc1ccc2c(c1)OCCO2 | 0% (inactive) | 
21 | CCOC(=O)N1CCN(S(=O)(=O)c2cc3c(cc2C)NC(=O)CO3)CC1 | 14% (inactive) | 
22 | COc1ccc(S(=O)(=O)N2CCC(C(=O)N3CCOCC3)CC2)cc1OC | 8% (inactive) | 
23 | O=C(NCCCN1CCCCCC1)C1CC(=O)N(C2CCCC2)C1 (stereo not given) | 12% (inactive) | 
24 | Cn1c(SCC(=O)Nc2cccc(O)c2)nnc1-c1ccc(S(=O)(=O)N2CCOCC2)cc1 | 0% (inactive) | 
25 | CC1CCc2c(sc(NC(=O)c3ccc(Cn4cc(Br)cn4)o3)c2C(N)=O)C1 (stereo not given) | 0% (inactive) | 
26 | COc1ccccc1N1CCN(c2nc3ccccc3n3nnnc23)CC1 | 7% (inactive) | 
27 | COc1ccc(C2C(C(=O)Nc3ccccc3OC)=C(C)Nc3nnnn32)c(OC)c1 (stereo not given) | 8% (inactive) | 

Reference: PubChem BioAssay AID539 (SRMLSC, 2006)
